Screening results (PubChem)
The list is not random: actives were taken first. Their share in the collection is about 12%.
Sfp PPTase inh: inhibitors of Bacillus subtilis Sfp phosphopantetheinyl transferase; Q9F4F7; Biochemical Sfp PPTase activity, qHTS; Potency, µM, inactives show largest response in the series, negative = inhibition, most hits filed as inhibitors; actives 3.5% (n = 310,000); AID 1490;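 note: the enzyme is Sfp with the accession as filed and its product quenches rhodamine fluorescence; 0% = enzyme reaction without inhibitor and -100% = no enzyme wells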
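After 15 min at room temperature with compound, 15 nM Sfp received 5 uM rhodamine-CoA plus 12.5 uM BHQ-2-ybbR (50 mM Hepes pH 7.6, 10 mM MgCl2). Rate came from the fluorescence difference over 30 min, ex 525/em 598 nm.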
G9a block: G9a (human) methyltransferase inhibition; Q96KQ7; G9a H3K9 monomethylation, AlphaScreen, 2 h; Potency, µM (titrated, usually from 102 µM), for the others: top-dose activity, negative = inhibition, usual class: inhibitors; actives 8.8% (n = 350,000); note: % is set by controls: 0 for no effect and ±100 for the full control effect; nearly all actives have a fitted effect of over 75% in size
Target sequence (Q96KQ7 913-1193 limits assumed): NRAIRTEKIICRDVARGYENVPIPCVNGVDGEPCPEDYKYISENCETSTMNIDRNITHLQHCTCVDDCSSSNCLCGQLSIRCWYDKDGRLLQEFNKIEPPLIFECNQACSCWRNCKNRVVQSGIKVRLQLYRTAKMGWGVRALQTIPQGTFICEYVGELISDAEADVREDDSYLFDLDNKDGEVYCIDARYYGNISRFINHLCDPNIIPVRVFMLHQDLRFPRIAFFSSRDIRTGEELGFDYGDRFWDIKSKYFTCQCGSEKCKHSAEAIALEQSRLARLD
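AlphaScreen detection with an anti-monomethyl H3K9 antibody quantified product after a 2 h room-temperature reaction containing 500 nM biotinylated H3K9 peptide, 20 µM SAM and 20 nM enzyme, which had been preincubated 15 min with compound.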
JMJD2A Tudor: blocks the human JMJD2A Tudor domain | O75164 | AlphaScreen JMJD2A-Tudor / H3K4me3 peptide binding | Potency, µM (series often up to 114 µM), inactives show top-dose activity change, negative = inhibition, hits mostly inhibitors | actives 4.4% (n = 390,000) | AID 504339; note: % is set by controls: 0 for no effect and ±100 for the full control effect; nearly all actives have a fitted effect of over 50% in size
HP1b binding inh: inhibitors of HP1-beta chromodomain binding to methylated histone tails | P83916 | AID 540317 | actives 0.56% (n = 390,000) | AlphaScreen HP1-beta / biotin-H3K9me3 peptide binding | Potency, µM (doses to about 114 µM), without a hit: at the highest dose activity change, negative = inhibition, usual class: inhibitors; note: nearly all actives have a fitted effect of over 70% in size
Target sequence (P83916 whole entry, looked up): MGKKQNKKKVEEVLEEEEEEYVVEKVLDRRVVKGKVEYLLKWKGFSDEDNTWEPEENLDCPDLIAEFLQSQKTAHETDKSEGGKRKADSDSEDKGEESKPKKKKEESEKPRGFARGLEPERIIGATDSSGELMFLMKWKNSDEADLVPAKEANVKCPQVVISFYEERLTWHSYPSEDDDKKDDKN
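HP1-beta protein (50 nM final) preincubated 30 min at room temperature with biotinylated H3(1-18)K9me3 peptide (50 nM) in PBS pH 7.4, 0.01% Tween-20, then compound added for 30 min. AlphaScreen streptavidin donor/nickel chelate acceptor beads (10 ug/mL final), 30 min dark, luminescence read.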
BAZ2B inh: inhibitors of human BAZ2B bromodomain. Potency, µM (series often up to 114 µM), for inactives: top-dose activity change, negative = inhibition, actives largely listed as inhibitors. actives 4.4% (n = 360,000). AlphaScreen BAZ2B-H3K14Ac peptide displacement. AID 504333; note: % is set by controls: 0 for no effect and ±100 for the full control effect; nearly all actives have a fitted effect of over 60% in size
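In this displacement format the biotinylated H3(5-23) peptide acetylated at Lys14 serves as ligand at 50 nM, with BAZ2B at 50 nM in PBS pH 7.4 containing 0.01% Tween-20. Donor and acceptor beads are 10 ug/mL final.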
An asterisk follows results filed as active; u = inconclusive; x = not tested or not shown; [ ] = another dose, or the depositor's remark. Calls come from the whole dose curve; as a rule, active = well fitted curve in the direction sought with a large enough effect; inconclusive = small, poorly fitted or top-dose-only effect, or another doubt; inactive = no such curve, though single readings can be large; an effect the other way counts as inactive or inconclusive. Potency is the fitted concentration of half-maximal effect.

SMILES | Sfp PPTase inh | G9a block | JMJD2A Tudor | HP1b binding inh | BAZ2B inh
O=C(CSc1ccc(F)cc1)Nc1cccc(S(=O)(=O)N2CCOCC2)c1 | x | x | -20.7% | -15.0% | x
CCOC(=O)C1CCCN(C(=O)CCC(=O)Nc2ccc3nc(N4CCOCC4)cc(C)c3c2)C1 (centres undefined) | -2.1% | u | -7.6% | 28.0% | 5.6%
CC/C(=N\Nc1ccccc1[N+](=O)[O-])c1ccc(O)cc1 | u | x | 14.1µM* | 12.6µM* | 6.31µM*
COc1ccc(C2NC(=O)CCC2[N+](=O)[O-])cc1OC (centres undefined) | 20.2% | 1.2% | 4.3% | 27.2% | -14.6%
O=C(Nc1ccc(NC(=O)c2ccncc2)cc1)c1ccncc1 | 12.8% | 19.0% | x | x | 1.6%
COc1ccc(-c2cc(=O)c3c(OC)c(OC)c(OC)cc3o2)cc1OC | 1.6% | x | x | x | x
OCCCc1nc2n(n1)C(c1ccccc1)C=C(c1ccc(F)cc1)N2 (centres undefined) | -4.5% | u | -10.6% | 49.6% | -15.9%
CC1CCN(CCCN2C(=O)C3C(C(=O)Nc4ccc(Cl)cc4)C4C=CC3(O4)C2C(=O)NC2CCCCC2)CC1 (centres undefined) | 9.3% | 39.8µM* | -15.0% | -10.6% | -2.5%
Cc1cc(C(=O)Nc2sc3c(c2C#N)CCC3)no1 | 6.5% | u | -33.5% | 1.1% | -31.2%
S=C(NCCCN1CCOCC1)Nc1ccc(Nc2ccccc2)cc1 | -24.5% | 44.7µM* | -24.7% | -10.9% | u
CN(C)C(=O)CCc1ccc2c3c([nH]c2c1)[C@]1(C)[C@@H](C(=O)N2CCCCC2)C[C@H](CC(=O)NCCN2CCOCC2)C(=O)N1CC3 | x | x | -7.2% | 23.6% | x
CCC1(C(=O)c2ccc(Cl)cc2)C2c3ccccc3OC(=O)C21C(=O)Nc1ccccc1 (centres undefined) | 17.0% | -10.1% | u | -3.5% | -30.6%
COc1ccc(C(=O)COC(=O)[C@H](C)Nc2ccc(C(F)(F)F)cc2[N+](=O)[O-])cc1 | 17.2% | -20.5%[59 µM] | 1.7% | 6.8% | -3.2%
Cc1ccc(-c2nc(CSc3nnc(C)n4c3cc3occc34)c(C)o2)cc1 | x | -3.8%[59 µM] | -16.1% | 24.4% | -14.8%
COc1ccc(C(=O)N2CCNC(=O)C2CC(=O)Nc2ccc(C)c(C)c2)cc1 (centres undefined) | 18.8% | -9.2% | -15.3% | 27.7% | -2.0%
CCOC(=O)c1ccc(NC(=O)N2C3CCCC2CC(NC(C)=O)C3)cc1 (centres undefined) | -1.5% | x | 11.7% | 33.4% | 10.5%
Cc1ccc(S(=O)(=O)Cc2ccc(C(=O)N3CCN(c4cccc(C)c4C)CC3)o2)cc1 | -10.3% | -3.4% | u | -6.3% | -33.9%
O=C(CCCN1C(=O)c2ccccc2C1=O)NC1CCCCCC1 | 5.1% | 11.4%[12.7 µM] | 18.2% | 28.3% | -0.2%
CCCn1c(N2CCN(C(=O)Nc3ccc(Cl)cc3)CC2)nc2ccccc21 | 9.1% | 11.6% | 100µM* | 20.8% | 6.9%
CC1(C)CC(=O)C2=C(C1)N1C(=C(C#N)C2c2ccccc2Cl)N=C(N)c2ccccc21 (centres undefined) | 3.9% | -10.1% | u | 26.6% | u
Cc1ccc(S(=O)(=O)NC(C)(C)CSc2nncn2C)cc1 | 0.6% | 17.7%[12.7 µM] | -5.0% | 17.4% | -5.8%
CCc1nc2nc(C)c(NS(=O)(=O)c3ccc(Br)s3)c(=O)n2[nH]1 | 20.3% | 50.1µM* | u | 78.3% | 10.7%
CC(Sc1nnc(-c2ccco2)n1C)C(=O)Nc1nccs1 (centres undefined) | x | -30.8% | 31.6µM* | 20.7% | -33.4%
C=CCC1(c2ccccc2)Oc2ccccc2-c2nc3cc(Cl)c(Cl)cc3nc21 (centres undefined) | 22.5% | x | x | x | x
CN(C(=O)Cn1nnc2ccccc2c1=O)C1CCCCC1 | 15.4% | -9.9%[59 µM] | -2.9% | 2.5% | 1.8%
SMILES | Sfp PPTase inh | G9a block | JMJD2A Tudor | HP1b binding inh | BAZ2B inh
O=C(NCc1ccc(N2CCCC2=O)cc1)C1CCC(=O)N(Cc2ccccc2F)C1 (centres undefined) | 7.7% | 99.3% | -2.2% | 24.9% | -1.3%
CC(=Nc1cccc(C)c1)c1sc2ccccc2c1O | -4.6% | -22.4% | u | 27.1% | -9.1%
CCOC(=O)CCC(=O)NNC(=O)c1ccc(NC(=O)c2ccccc2)cc1 | 12.2% | x | u | 15.0% | 1.6%
CC(C)NC(=O)c1ccc(NC(=O)CC2SC(N3CCCC3)=NC2=O)cc1 (centres undefined) | x | -7.5%[2.33 µM] | -7.1% | 25.7% | 4.8%
COc1ccc(C(=O)CCNc2ccc(F)cc2)cc1 | 5.6% | 20.1% | -14.2% | -0.3% | -2.8%
CCN(CC)C(=O)CC(c1cc(OC)c(OC)c(OC)c1)c1c(O)cc(OC)cc1OC (centres undefined) | 18.9% | 18.3%[12.7 µM] | -20.7% | 35.1% | 0.6%
CCC(=O)N1CCc2cc(Br)cc(S(=O)(=O)N3CCCC(C(=O)Nc4cccc(F)c4)C3)c21 (centres undefined) | x | -45.6%[59 µM] | -14.0% | 45.6% | -9.1%
CCOC(=O)c1cnc2ccc(OC)cc2c1NCc1ccccc1 | -8.5% | 190.6% | 48.6% | 114.6% | 100.6%
CCOC(=O)/C=C1\CC(C(=O)OCC)Oc2c(OC)cccc21 (centres undefined) | -20.9% | 31.6µM* | u | 21.7% | x
Cc1ccc(C)c(-n2cc(-c3ccc(Cl)cc3)nc2SCC(=O)NC2CCS(=O)(=O)C2)c1 (centres undefined) | 7.8% | 44.7µM* | u | -16.5% | u
Cc1cc2c(ncn2C)c(NS(=O)(=O)c2cc(Cl)ccc2Cl)c1C | 7.1% | 8.91µM* | -10.1% | 35.4% | 11.2%
COc1ccc(C(=O)NCCn2cc(SCC(=O)Nc3cccc(C)c3)c3ccccc32)cc1 | x | -31.3%[59 µM] | -15.7% | 33.3% | 50.1µM*
CCSc1nnc(-c2ccncc2)n1Cc1ccccc1 | -1.4% | -3.6%[2.33 µM] | -9.4% | 13.8% | 0.1%
CN(C)c1ccc(NC(=S)c2ccccn2)cc1 | 44.7µM* | 8.91µM* | 11.2µM* | 12.6µM* | 2.82µM*
CCOc1ccc(N2C(=O)CC(N(CCc3ccc(OC)cc3)C(=O)c3cccc(F)c3)C2=O)cc1 (centres undefined) | 2.5% | -5.1% | -3.3% | 42.4% | 7.2%
Cc1occc1-c1nnc(SCC(=O)c2c[nH]c3ccccc23)n1C | 50.1µM* | 39.8µM* | 56.2µM* | -25.7% | -21.7%
COCc1cc(C)nc(OCC(=O)N/N=C/c2ccc(O)cc2)c1C#N | 1.2% | 7.7% | -9.6% | 34.1% | -5.2%
COc1ccccc1C=NN=C(NN=Cc1ccccc1OC)NN=Cc1ccccc1OC | x | x | u | 79.4µM* | x
CCS(=O)(=O)n1nc(-c2cccnc2)nc1NCc1ccc(F)cc1 | 18.7% | -2.2% | -4.1% | 40.1% | 13.4%
Cn1cc(-c2cccc(C(F)(F)F)c2)cc(C#N)c1=O | 14.2% | 15.4% | 2.1% | 42.3% | 2.7%
CCOC(=O)c1c(C)nc(C)c(C(=O)OCC)c1-c1ccco1 | -6.1% | 31.6µM* | 79.4µM* | 7.5% | -34.2%
Cc1cc(C(=O)COC(=O)C23CC4CC(CC(O)(C4)C2)C3)c(C)n1C | x | x | -19.9% | 9.8% | x
